Test results reported in ChEMBL document CHEMBL1201862, “PubChem BioAssay data set” (2004).
Out of some 1,500 compounds screened, about 140 (9.3%) were called active. How the calls were made is not given here. Only a selection was taken, and actives are over-represented in it overall.

Assay: false positives in methylated H4 peptide AlphaScreen detection – biochemical, cherry-picked samples, artefact control for NSD2 inhibitor project, dose response (AID 1053174);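 further: actives lower the AlphaScreen signal from the preloaded product and count as artifacts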

Compound	AbsAC35
OCC[n+]1c2ccccc2nc2ccc(N3CCOCC3)cc21	15.8 µM (active)
CN(c1ccc(O)cc1)c1ccc([N+](=O)[O-])c2nonc12	15.7 µM (active)
CCN(CC)c1ccc(CN2CC=C(c3ccc(F)cc3)CC2)cc1	15.3 µM (active)
CN(C)c1ccc(/C=C/c2cc[n+](C)c3ccccc23)cc1	10.6 µM (active)
CN(C)c1ccc(CN2CC=C(c3ccc(F)cc3)CC2)cc1	15.5 µM (active)
N/C(=N\N=C/c1ccc(-c2ccc(O)c(C(=O)O)c2)o1)N[N+](=O)[O-]	19.7 µM (active)
CCCCCCCSc1cc(OC)c(CCNC)cc1OC	14.6 µM (active)
CC[n+]1c(-c2ccccc2)c2cc(N)ccc2c2ccc(N)cc21	21.9 µM (active)
CCCCN1C(=O)/C(=C/C=C/c2ccco2)C(=O)NC1=S	10.6 µM (active)
